In all, about 5,500 compounds went through this assay and about 2,000 (36%) were called active. Another 18% or so got no clear call; they are omitted. Rule as the data show it: active = normalized growth mostly below about 0.91 (no sharp cut-off); inconclusive = no clear call, values can overlap the other calls; inactive = mostly above about 0.92. This is one part of the list.
Assay: chemical genetic growth profiling, strain panel (AID 1159580);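 also: tested at 20 µM; growth read once vehicle control cultures reached saturation at 30 °C; 1 = growth at the plate median or of vehicle wells; lower values mean less growth of the strain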
Conditions: S. cerevisiae deletion strains, growth OD

Measured: normalized growth

CCC1(C2=NCCN2)Cc2ccccc2O1 (stereo not given)
inactive: locus YAL021C, strain ccr4, stronger effect = lower value 0.996 | locus YAL026C, strain drs2, stronger effect = lower value 1.01 | locus YAL030W, strain snc1, stronger effect = lower value 1.01 | locus YAL040C, strain CLN3, stronger effect = lower value 1.07 | locus YBL061C, strain skt5, stronger effect = lower value 1 | locus YBR009C, strain hhf1, stronger effect = lower value 1.01 | locus YBR023C, strain chs3, stronger effect = lower value 1.01 | locus YBR171W, strain sec66, stronger effect = lower value 1.02 | locus YBR231C, strain swc5, stronger effect = lower value 0.998 | locus YBR279W, strain paf1, stronger effect = lower value 1.01 | locus YCL011C, strain gbp2, stronger effect = lower value 1.02 | locus YCL016C, strain dcc1, stronger effect = lower value 1 | locus YCL061C, strain MRC1 (second series), stronger effect = lower value 1.01 | locus YCL061C, strain MRC1, stronger effect = lower value 1 | locus YCL069W, strain vba3, stronger effect = lower value 1.01 | locus YCR088W, strain abp1, stronger effect = lower value 1.02 | locus YDL005C, strain med2, stronger effect = lower value 1 | locus YDL040C, strain nat1, stronger effect = lower value 1.01 | locus YDR001C, strain nth1, stronger effect = lower value 1.01 | locus YDR069C, strain doa4, stronger effect = lower value 1 | locus YDR137W, strain rgp1, stronger effect = lower value 1.01 | locus YDR159W, strain sac3, stronger effect = lower value 0.991 | locus YDR195W, strain ref2 0.967 | locus YDR297W, strain sur2, stronger effect = lower value 1 | locus YDR334W, strain swr1, stronger effect = lower value 1.01 | locus YDR335W, strain msn5, stronger effect = lower value 1.01 | locus YDR363W, strain ESC2, stronger effect = lower value 1.03 | locus YDR392W, strain spt3, stronger effect = lower value 0.818 | locus YEL003W, strain gim4, stronger effect = lower value 1.01 | locus YEL037C, strain rad23, stronger effect = lower value 1.01 | locus YEL061C, strain CIN8 (second series), stronger effect = lower value 1.01 | locus YER002W, strain NOP16, stronger effect = lower value 1.01 | locus YER015W, strain faa2, stronger effect = lower value 1 | locus YER016W, strain bim1, stronger effect = lower value 1.01 | locus YER111C, strain swi4, stronger effect = lower value 1.01 | locus YER155C, strain BEM2 (second series), stronger effect = lower value 0.973 | locus YFR010W, strain ubp6, stronger effect = lower value 1.01 | locus YGL167C, strain pmr1, stronger effect = lower value 1 | locus YGL173C, strain kem1, stronger effect = lower value 1.01 | locus YGL227W, strain vid30, stronger effect = lower value 1.01 | locus YGL240W, strain doc1, stronger effect = lower value 0.989 | locus YGL253W, strain hxk2, stronger effect = lower value 1.02 | locus YHR013C, strain ard1, stronger effect = lower value 0.964 | locus YHR027C, strain rpn1, stronger effect = lower value 1.01 | locus YHR142W, strain chs7, stronger effect = lower value 1.02 | locus YJL092W, strain hpr5, stronger effect = lower value 1.01 | locus YJL095W, strain BCK1 (second series), stronger effect = lower value 1.01 | locus YJL115W, strain asf1, stronger effect = lower value 1 | locus YJL129C, strain trk1, stronger effect = lower value 0.996 | locus YJL154C, strain vps35, stronger effect = lower value 1.01 | locus YJL164C, strain tpk1, stronger effect = lower value 0.995 | locus YJL166W, strain qcr8, stronger effect = lower value 1 | locus YJL187C, strain SWE1, stronger effect = lower value 1.01 | locus YKL160W, strain elf1, stronger effect = lower value 0.99 | locus YKR026C, strain gcn3, stronger effect = lower value 1.02 | locus YKR091W, strain srl3, stronger effect = lower value 1 | locus YLL001W, strain dnm1, stronger effect = lower value 1.01 | locus YLL026W, stronger effect = lower value 1 | locus YLL041C, strain sdh2, stronger effect = lower value 1.01 | locus YLR027C, strain aat2, stronger effect = lower value 1.01 | locus YLR221C, strain rsa3, stronger effect = lower value 1.01 | locus YLR258W, strain gsy2, stronger effect = lower value 1 | locus YLR262C, strain YPT6 (second series), stronger effect = lower value 0.995 | locus YLR320W, strain mms22, stronger effect = lower value 1 | locus YLR342W, strain FKS1, stronger effect = lower value 1 | locus YLR357W, strain rsc2, stronger effect = lower value 1.01 | locus YLR370C, strain arc18, stronger effect = lower value 1.01 | locus YLR384C, strain iki3, stronger effect = lower value 1.01 | locus YML120C, strain ndi1, stronger effect = lower value 1.01 | locus YMR058W, strain fet3, stronger effect = lower value 1.01 | locus YMR125W, strain sto1, stronger effect = lower value 1.01 | locus YMR129W, stronger effect = lower value 1 | locus YMR205C, strain PFK2, stronger effect = lower value 1 | locus YMR231W, strain pep5, stronger effect = lower value 1 | locus YMR263W, strain SAP30, stronger effect = lower value 1.01 | locus YMR307W, strain GAS1, stronger effect = lower value 1.03 | locus YNL071W, strain lat1, stronger effect = lower value 1.01 | locus YNL153C, strain GIM3, stronger effect = lower value 0.99 | locus YNL175C, strain NOP13, stronger effect = lower value 1.01 | locus YNL197C, strain WHI3, stronger effect = lower value 1.01 | locus YNL209W, strain ssb2, stronger effect = lower value 1 | locus YNL224C, strain SQS1, stronger effect = lower value 1.01 | locus YNL248C, strain rpa49, stronger effect = lower value 1 | locus YNL322C, strain KRE1 (second series), stronger effect = lower value 1 | locus YNL322C, strain KRE1, stronger effect = lower value 1.01 | locus YNR049C, strain mso1, stronger effect = lower value 1.01 | locus YOR001W, strain rrp6, stronger effect = lower value 1 | locus YOR070C, strain gyp1, stronger effect = lower value 1.01 | locus YOR080W, strain dia2, stronger effect = lower value 0.994 | locus YOR083W, strain WHI5 (second series), stronger effect = lower value 1 | locus YOR083W, strain WHI5, stronger effect = lower value 0.994 | locus YOR106W, strain vam3, stronger effect = lower value 1.01 | locus YOR265W, strain rbl2, stronger effect = lower value 1.01 | locus YOR270C, strain vph1, stronger effect = lower value 1.03 | locus YOR290C, strain snf2, stronger effect = lower value 0.965 | locus YPL051W, strain arl3, stronger effect = lower value 1 | locus YPL078C, strain atp4, stronger effect = lower value 1 | locus YPL106C, strain sse1, stronger effect = lower value 0.984 | locus YPL240C, strain hsp82, stronger effect = lower value 0.991 | locus YPL241C, strain CIN2, stronger effect = lower value 1.01

From PubChem BioAssay AID1159580 (chemical genetic matrix, 2015)
